In the supplement of paper PMC10849652:
About 7,900 targets were measured; listed, in parts, are those with a hit and a random draw of the rest. About 0.6% of all pairs of compound and target were hits. A number with no mark means an inactive call.

Key:
Test in all cases: log2 fold change, soluble protein after heating vs DMSO (PISA); higher = thermal stabilisation; K562 cells, 10 uM, 30 min; active = over 0.2 and 3.5 SD of the protein, either way, in both replicates (recomputed)
[1] = compound: CC1=C(C=C(C=C1)NC(=O)C2=CC(=CC=C2)C(C)(C)C#N)NC3=CC4=C(C=C3)N=CN(C4=O)C
In short: (§1)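 Aliquots of K562 cells (2×10^6 cells/mL) treated with 10 μM compound for 30 min were heated for 3 min over 48°C-58°C. After pooling and extraction in PBS with 0.5% NP-40 at 4°C, soluble protein from a 21,000xg, 90 min spin was quantified by TMTpro 16plex LC-MS/MS with channel sums equalised. Thermal stability is expressed against control samples, from duplicates, as a log2 fold change.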

[2] = compound: CC1=C(C=C(C=C1)NC(=O)C2=CC(=CC=C2)N(C)C)NC(=O)C3=CC=C(C=C3)O
In short: as §1

[3] = compound: CC1=CC=C(C=C1)SC2=C3C=C(SC3=CN=C2)C(=O)N
In short: as §1

[4] = compound: CC1=NC(=CC=C1)C2=C(N=C(N2)C(C)(C)C)C3=CC4=NC=CN=C4C=C3
In short: as §1

[5] = compound: CCCCN(Cc1ccc(C(=O)NO)cc1)C(=O)Nc1ccccc1 [Nexturastat A]
In short: as §1

[6] = compound: CCCS(=O)(=O)Nc1ccc(F)c(C(=O)c2c[nH]c3ncc(-c4ccc(Cl)cc4)cc23)c1F [vemurafenib]
In short: as §1

[7] = compound: CCCS(=O)(=O)Nc1ccc(F)c(C(=O)c2c[nH]c3ncc(Cl)cc23)c1F
In short: as §1

[8] = compound: CCCc1cc(C)[nH]c(=O)c1CNC(=O)c1cc(-c2ccnc(N3CCN(C)CC3)c2)cc2c1cnn2C(C)C
In short: as §1

[9] = compound: CCN(CC)Cc1ccc2cc(COC(=O)Nc3ccc(C(=O)NO)cc3)ccc2c1 [givinostat]
In short: as §1

[10] = compound: CCN(CCCOc1ccc2c(Nc3cc(CC(=O)Nc4cccc(F)c4)[nH]n3)ncnc2c1)CCOP(=O)(O)O [barasertib]
In short: as §1

Chain of UniProt Q96RE7 (Q96RE7 whole entry, looked up): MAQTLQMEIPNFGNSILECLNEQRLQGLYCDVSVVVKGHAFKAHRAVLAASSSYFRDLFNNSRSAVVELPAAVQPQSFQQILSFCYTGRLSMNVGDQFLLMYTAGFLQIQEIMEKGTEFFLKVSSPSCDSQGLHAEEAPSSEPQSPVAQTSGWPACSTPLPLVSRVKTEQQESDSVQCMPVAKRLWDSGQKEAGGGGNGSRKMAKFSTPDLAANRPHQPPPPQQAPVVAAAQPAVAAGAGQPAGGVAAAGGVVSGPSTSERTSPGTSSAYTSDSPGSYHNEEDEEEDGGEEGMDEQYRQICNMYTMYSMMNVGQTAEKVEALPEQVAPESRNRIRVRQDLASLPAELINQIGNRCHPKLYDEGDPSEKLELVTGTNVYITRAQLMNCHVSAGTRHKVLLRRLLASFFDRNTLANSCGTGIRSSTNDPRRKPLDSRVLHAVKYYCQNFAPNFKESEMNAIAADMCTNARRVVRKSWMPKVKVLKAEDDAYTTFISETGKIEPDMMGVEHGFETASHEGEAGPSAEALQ
Chain of UniProt Q16656 (Q16656 whole entry, looked up): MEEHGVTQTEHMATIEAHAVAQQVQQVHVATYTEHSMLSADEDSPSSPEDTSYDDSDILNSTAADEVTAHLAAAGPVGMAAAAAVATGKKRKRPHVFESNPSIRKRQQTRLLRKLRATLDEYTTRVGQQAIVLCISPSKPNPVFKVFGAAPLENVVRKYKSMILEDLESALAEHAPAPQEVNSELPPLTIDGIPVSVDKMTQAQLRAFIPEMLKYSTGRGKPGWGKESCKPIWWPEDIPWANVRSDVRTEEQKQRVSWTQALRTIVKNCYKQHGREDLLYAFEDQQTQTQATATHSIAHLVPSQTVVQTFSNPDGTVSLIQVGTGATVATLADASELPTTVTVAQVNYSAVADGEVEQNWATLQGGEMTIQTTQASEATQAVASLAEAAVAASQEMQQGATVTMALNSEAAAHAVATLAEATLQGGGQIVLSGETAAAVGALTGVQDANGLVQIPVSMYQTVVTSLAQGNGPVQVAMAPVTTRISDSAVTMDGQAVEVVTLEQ
Chain of UniProt Q14149 (Q14149 whole entry, looked up): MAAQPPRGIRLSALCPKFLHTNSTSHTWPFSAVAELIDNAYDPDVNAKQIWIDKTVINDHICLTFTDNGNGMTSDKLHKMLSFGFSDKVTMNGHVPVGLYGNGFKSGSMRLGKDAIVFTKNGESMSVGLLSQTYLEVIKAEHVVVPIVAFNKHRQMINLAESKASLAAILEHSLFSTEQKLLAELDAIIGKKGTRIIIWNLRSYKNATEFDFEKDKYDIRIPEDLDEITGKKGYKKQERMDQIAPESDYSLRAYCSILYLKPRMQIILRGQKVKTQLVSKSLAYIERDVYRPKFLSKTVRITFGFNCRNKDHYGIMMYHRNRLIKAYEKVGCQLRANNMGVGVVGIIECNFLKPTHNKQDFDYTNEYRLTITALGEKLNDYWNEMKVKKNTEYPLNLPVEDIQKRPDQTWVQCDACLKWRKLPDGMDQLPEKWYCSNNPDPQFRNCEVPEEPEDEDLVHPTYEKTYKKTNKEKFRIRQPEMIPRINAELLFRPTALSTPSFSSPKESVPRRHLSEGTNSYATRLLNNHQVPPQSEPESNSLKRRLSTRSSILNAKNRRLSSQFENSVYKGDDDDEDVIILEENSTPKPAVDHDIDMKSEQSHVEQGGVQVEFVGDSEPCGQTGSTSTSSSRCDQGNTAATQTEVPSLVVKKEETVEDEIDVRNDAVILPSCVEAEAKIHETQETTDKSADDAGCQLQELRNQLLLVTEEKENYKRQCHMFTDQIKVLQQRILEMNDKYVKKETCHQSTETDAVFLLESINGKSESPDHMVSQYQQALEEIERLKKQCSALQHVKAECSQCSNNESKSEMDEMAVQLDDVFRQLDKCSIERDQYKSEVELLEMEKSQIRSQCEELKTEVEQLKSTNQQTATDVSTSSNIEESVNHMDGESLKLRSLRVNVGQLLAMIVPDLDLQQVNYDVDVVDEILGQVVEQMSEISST
Chain of UniProt P56556 (P56556 whole entry, looked up): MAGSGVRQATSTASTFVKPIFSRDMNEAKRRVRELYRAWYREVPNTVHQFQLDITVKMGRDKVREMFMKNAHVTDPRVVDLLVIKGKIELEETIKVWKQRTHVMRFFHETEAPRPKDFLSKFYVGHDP
Chain of UniProt Q00013 (Q00013 whole entry, looked up): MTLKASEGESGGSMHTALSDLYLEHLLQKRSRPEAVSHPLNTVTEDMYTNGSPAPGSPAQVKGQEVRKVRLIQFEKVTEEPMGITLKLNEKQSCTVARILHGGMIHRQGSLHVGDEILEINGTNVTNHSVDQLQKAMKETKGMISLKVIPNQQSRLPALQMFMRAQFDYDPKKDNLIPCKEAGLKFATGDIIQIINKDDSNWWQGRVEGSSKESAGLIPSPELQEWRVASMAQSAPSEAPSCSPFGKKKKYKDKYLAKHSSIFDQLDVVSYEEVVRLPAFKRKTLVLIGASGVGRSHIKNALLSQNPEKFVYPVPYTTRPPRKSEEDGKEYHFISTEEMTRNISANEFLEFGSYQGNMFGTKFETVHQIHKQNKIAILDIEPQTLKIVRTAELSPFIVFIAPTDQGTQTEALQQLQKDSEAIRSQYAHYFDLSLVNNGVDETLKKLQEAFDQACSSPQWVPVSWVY
Chain of UniProt Q13423 (Q13423 whole entry, looked up): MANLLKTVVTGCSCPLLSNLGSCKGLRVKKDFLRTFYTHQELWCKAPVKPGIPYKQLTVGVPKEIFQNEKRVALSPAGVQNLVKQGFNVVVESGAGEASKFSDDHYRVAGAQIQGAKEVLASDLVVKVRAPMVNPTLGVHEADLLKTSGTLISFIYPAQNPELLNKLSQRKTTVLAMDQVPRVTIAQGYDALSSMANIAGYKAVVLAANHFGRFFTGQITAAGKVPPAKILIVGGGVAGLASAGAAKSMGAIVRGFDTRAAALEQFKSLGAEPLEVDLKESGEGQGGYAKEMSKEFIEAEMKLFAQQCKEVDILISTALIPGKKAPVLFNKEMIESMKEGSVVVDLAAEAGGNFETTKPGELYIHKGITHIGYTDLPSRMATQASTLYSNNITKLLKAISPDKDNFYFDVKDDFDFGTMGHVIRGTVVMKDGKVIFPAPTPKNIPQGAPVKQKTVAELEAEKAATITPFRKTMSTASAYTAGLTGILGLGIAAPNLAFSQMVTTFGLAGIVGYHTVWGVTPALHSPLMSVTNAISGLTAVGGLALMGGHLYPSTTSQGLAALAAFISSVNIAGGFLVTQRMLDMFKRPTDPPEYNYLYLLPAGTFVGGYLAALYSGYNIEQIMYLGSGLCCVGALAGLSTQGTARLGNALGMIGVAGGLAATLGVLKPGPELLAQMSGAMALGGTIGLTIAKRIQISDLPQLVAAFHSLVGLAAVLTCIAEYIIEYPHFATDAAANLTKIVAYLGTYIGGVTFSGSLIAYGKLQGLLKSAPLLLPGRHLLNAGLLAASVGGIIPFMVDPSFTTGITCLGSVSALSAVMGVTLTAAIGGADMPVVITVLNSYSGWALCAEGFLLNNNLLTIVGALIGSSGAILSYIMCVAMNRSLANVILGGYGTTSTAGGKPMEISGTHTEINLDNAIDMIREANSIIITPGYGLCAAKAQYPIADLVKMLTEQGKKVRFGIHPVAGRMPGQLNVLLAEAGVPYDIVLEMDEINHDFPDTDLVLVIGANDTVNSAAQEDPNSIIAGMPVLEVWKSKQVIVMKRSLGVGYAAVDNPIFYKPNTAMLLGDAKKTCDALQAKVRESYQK
Chain of UniProt Q9HCE1 (Q9HCE1 whole entry, looked up): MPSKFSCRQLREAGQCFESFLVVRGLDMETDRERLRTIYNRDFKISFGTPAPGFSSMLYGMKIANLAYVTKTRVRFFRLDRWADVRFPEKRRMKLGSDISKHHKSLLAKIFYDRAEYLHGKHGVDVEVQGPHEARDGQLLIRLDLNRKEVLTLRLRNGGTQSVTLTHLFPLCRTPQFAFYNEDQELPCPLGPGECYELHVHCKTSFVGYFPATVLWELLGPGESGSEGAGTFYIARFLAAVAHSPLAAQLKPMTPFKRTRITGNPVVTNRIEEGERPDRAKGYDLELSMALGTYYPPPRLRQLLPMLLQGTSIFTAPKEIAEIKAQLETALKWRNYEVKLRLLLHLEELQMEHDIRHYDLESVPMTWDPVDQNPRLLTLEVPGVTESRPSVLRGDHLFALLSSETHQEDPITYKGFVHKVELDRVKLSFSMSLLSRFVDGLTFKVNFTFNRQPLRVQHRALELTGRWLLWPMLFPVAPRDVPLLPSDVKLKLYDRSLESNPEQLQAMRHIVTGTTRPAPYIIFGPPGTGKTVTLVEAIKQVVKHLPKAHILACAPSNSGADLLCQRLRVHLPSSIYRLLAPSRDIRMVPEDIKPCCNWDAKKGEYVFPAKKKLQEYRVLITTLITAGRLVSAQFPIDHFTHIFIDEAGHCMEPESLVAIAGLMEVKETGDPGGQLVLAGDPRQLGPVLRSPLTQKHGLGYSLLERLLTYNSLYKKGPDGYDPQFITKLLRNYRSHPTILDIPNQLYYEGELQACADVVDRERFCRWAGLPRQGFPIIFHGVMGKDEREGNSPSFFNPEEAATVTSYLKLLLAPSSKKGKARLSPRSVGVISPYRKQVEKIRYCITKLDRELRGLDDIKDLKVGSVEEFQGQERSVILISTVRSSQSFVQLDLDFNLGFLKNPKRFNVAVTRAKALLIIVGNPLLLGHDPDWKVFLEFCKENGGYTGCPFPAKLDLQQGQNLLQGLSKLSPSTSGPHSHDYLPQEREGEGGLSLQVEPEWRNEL
Chain of UniProt Q9BRA0 (Q9BRA0 whole entry, looked up): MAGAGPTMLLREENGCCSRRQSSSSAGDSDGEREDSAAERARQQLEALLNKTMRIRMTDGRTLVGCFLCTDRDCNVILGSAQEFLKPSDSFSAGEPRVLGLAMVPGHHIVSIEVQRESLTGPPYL
Chain of UniProt O00483 (O00483 whole entry, looked up): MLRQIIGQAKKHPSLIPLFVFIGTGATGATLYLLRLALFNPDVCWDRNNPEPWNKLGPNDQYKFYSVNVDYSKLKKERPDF

| Target | log2 fold change [1] | log2 fold change [2] | log2 fold change [3] | log2 fold change [4] | log2 fold change [5] | log2 fold change [6] | log2 fold change [7] | log2 fold change [8] | log2 fold change [9] | log2 fold change [10] |
| --- | --- | --- | --- | --- | --- | --- | --- | --- | --- | --- |
| NA, A0A0B4J2A0 | 0.016 | -0.028 | 0.002 | -0.006 | -0.043 | 0.017 | 0.072 | -0.091 | 0.029 | 0.012 |
| NAA38 isoform 2 (UniProt Q9BRA0) | 0.018 | 0.041 | 0.018 | -0.044 | 0.052 | 0.094 | 0.042 | -0.129 | 0.066 | -0.025 |
| NDUFB10 (UniProt O96000) | -0.093 | -0.008 | 0.001 | 0.05 | -0.002 | -0.019 | 0 | -0.126 | -0.023 | 0.02 |
| NRF1 isoform 4 (UniProt Q16656) | 0.002 | 0.03 | -0.015 | 0.051 | -0.316 | 0.004 | 0.081 | -0.007 | 0.042 | 0.034 |
| MMS19 isoform 8 (UniProt Q96T76) | -0.022 | -0.029 | 0 | 0.067 | 0.051 | 0.047 | 0.1 | 0.061 | -0.061 | 0.063 |
| NPC1 (UniProt O15118) | -0.018 | 0.01 | 0.006 | 0.066 | -0.041 | 0.007 | -0.019 | -0.028 | -0.051 | 0.02 |
| NDUFA4 (UniProt O00483) | 0.046 | -0.069 | -0.003 | 0.049 | -0.033 | 0.002 | 0.018 | -0.023 | -0.099 | 0.044 |
| NMT2 (UniProt O60551) | 0.006 | 0.018 | 0.237 | 0.024 | -0.037 | -0.034 | 0.031 | 0.02 | -0.233 | 0 |
| NOP2 isoform 4 (UniProt P46087) | -0.031 | -0.062 | -0.105 | -0.264 | 0.2 | -0.433 | -0.051 | 0.172 | 0.178 | -0.223 |
| OTULIN (UniProt Q96BN8) | 0.03 | 0.002 | 0.035 | 0.015 | -0.17 | -0.023 | 0.171 | -0.018 | 0.039 | 0.105 |
| MRPS9 (UniProt P82933) | 0.053 | -0.025 | -0.029 | 0.02 | 0.057 | -0.043 | 0.053 | -0.019 | 0.026 | -0.043 |
| MPP1 (UniProt Q00013) | 0.117 | -0.052 | 0.043 | 0.025 | 0.002 | 0.029 | 0.04 | 0.053 | 0.062 | 0.034 |
| MTHFD1 (UniProt P11586) | 0.052 | -0.026 | 0.003 | 0.042 | -0.046 | 0.06 | 0.046 | -0.013 | 0.048 | 0.038 |
| NELFB isoform 2 (UniProt Q8WX92) | -0.026 | -0.062 | 0.035 | 0.05 | -0.032 | 0.06 | 0.08 | -0.007 | 0.069 | 0.046 |
| MORC3 (UniProt Q14149) | -0.02 | -0.06 | -0.025 | 0.059 | -0.296 | 0.095 | 0.032 | 0.11 | -0.193 | 0.102 |
| NNT (UniProt Q13423) | 0.02 | -0.004 | 0.004 | 0.058 | -0.091 | 0.025 | 0.016 | -0.023 | 0.001 | 0.01 |
| PACRGL (UniProt Q8N7B6) | 0.01 | – | – | – | – | – | – | – | – | – |
| MOV10 (UniProt Q9HCE1) | 0.044 | 0.017 | -0.055 | -0.067 | 0.221 | -0.027 | -0.048 | 0.054 | -0.006 | -0.05 |
| NUP107 (UniProt P57740) | -0.035 | 0.085 | 0.117 | 0.012 | 0.17 | 0.1 | 0.219 | -0.031 | 0.011 | 0.017 |
| MPHOSPH8 isoform 2 (UniProt Q99549) | -0.159 | 0.179 | -0.159 | -0.022 | -0.013 | -0.02 | -0.1 | -0.002 | – | – |
| NACC1 (UniProt Q96RE7) | -0.043 | -0.012 | 0.048 | 0.164 | -0.036 | 0.154 | 0.064 | 0.025 | 0.208 | 0.115 |
| NEK3 (UniProt P51956) | 0.058 | -0.055 | 0.052 | -0.108 | -0.033 | 0.089 | -0.123 | -0.063 | -0.013 | – |
| MRPS6 (UniProt P82932) | 0.081 | -0.052 | 0.006 | 0.128 | 0.076 | 0.1 | 0.059 | 0.062 | 0.037 | -0.017 |
| NDUFA6 (UniProt P56556) | 0.029 | -0.082 | 0.1 | 0.125 | -0.067 | 0.04 | 0.198 | -0.064 | 0.047 | 0.035 |
| MYH10 isoform 3 (UniProt P35580) | 0.009 | -0.033 | 0.019 | 0.07 | -0.05 | 0.028 | 0.05 | 0 | -0.003 | 0.038 |
| NPEPPS (UniProt P55786) | 0.079 | -0.012 | -0.004 | 0.018 | -0.017 | -0.022 | 0.003 | 0.009 | -0.02 | 0.008 |
| NMRAL1 (UniProt Q9HBL8) | 1.01 (active) | 0.029 | 0.025 | -0.151 | -0.138 | 0.003 | -0.074 | 0.234 | 0.027 | -0.021 |
| NSUN2 (UniProt Q08J23) | -0.042 | 0.013 | -0.021 | -0.009 | 0.037 | 0.016 | 0.061 | 0.019 | -0.204 | 0.037 |
